Bioassay records as filed in PubChem.
An excerpt weighted towards active compounds, which were near 1.8% of everything screened.
ugtP null kill = growth inhibition of S. aureus ugtP deletion strain. S. aureus RN4220 ugtP deletion, OD600 growth, 16 h. growth inhibition, % (concentration not given with the values). actives 0.54% (n = 330,000); in the data active = growth inhibition above about 68%;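 also: plate controls were untreated wells for no effect and antibiotic for full effect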
DUSP3 inh = inhibitors of human VHR1 phosphatase (DUSP3). inhibition, % at 13.3 µM. actives 0.52% (n = 290,000). P51452. recombinant VHR phosphatase, pNPP absorbance; in the data active = inhibition above about 50%
Target sequence (P51452 whole entry, looked up): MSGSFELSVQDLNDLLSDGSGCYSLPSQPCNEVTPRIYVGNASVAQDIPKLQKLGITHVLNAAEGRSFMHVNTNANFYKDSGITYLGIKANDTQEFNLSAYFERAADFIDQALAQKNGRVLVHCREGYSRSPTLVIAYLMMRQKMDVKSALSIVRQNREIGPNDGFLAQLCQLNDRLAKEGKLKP
PfHsp40 rescue = compounds rescuing yeast from Plasmodium falciparum HSP40 toxicity | S. cerevisiae expressing PfHsp40, growth rescue, ATP luminescence | growth rescue, % at 12.5 µM | actives 0.68% (n = 340,000); in the data active = growth rescue above about 28%, passing the limit was not always enough;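 also: yeast W303a lacking pdr1 and pdr3 grown in galactose medium; growth measured after three days at 30 °C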
RN4220 kill = S. aureus RN4220 growth inhibition. OD600, 16 h. inhibition, % (test concentration not listed). actives 0.33% (n = 330,000); in the data active = inhibition above about 85%;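 also: plate controls were untreated cells for no effect and reference antibiotic for full effect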
PrPC surface inh = reduces human prion protein on the cell surface. P04156. cell surface PrPC, TR-FRET read-out. inhibition, % at 13.8 µM. actives 0.43% (n = 370,000). AID 720596; in the data active = inhibition above about 24%; also: 0% = median of the test wells and 100% = reference compound wells
PrPC TRFRET cf = cell surface PrPC inhibition, TR-FRET confirmation | AID 743200 | shares compounds with PrPC surface inh | inhibition, % at 13.8 µM | actives 65% (n = 1,500) | cell surface PrPC level; in the data active = inhibition above about 25%
LD9 tox = counter-screen for PrPc inhibitors: cytotoxicity in LD9 cells. shares compounds with PrPC surface inh. luminescence viability. actives 29% (n = 1,500). inhibition, % at 13.8 µM; in the data active = inhibition above about 9.5%
Active calls of the source: *; x = no result shown.

SMILES	ugtP null kill	DUSP3 inh	PfHsp40 rescue	RN4220 kill	PrPC surface inh	PrPC TRFRET cf	LD9 tox
CCOC(=O)C1C2COc3ccc(OC)cc3C2N2C(=O)CN(CCc3c[nH]c4ccccc34)C(=O)[C@@]12C (stereo not given in full)	11	x	x	9	x	x	x
CCOc1ccc(C2CC=C(C(=O)O)C(c3cccc(Cl)c3)N2S(=O)(=O)c2ccc(C)cc2)cc1 (stereo not given)	26	x	x	14	x	x	x
NC(=O)COC(=O)c1ccc2noc(-c3ccccc3)c2c1	5	42	-1	2	37*	30*	-8
Cc1cccc(C2C3C(=O)N(Cc4ccccc4)C(=O)C3[C@]3(C)C(=O)N(c4ccc(C(F)(F)F)cc4)C(=O)N23)c1 (stereo not given in full)	0	x	x	4	x	x	x
N#Cc1c(-c2ccco2)nc(SCc2ccc(F)cc2)[nH]c1=O	5	6	-1	20	95*	121*	-7
O=C(NCCO)c1cccc(-c2cc(Nc3ccc(OC(F)(F)F)cc3)ncn2)c1	x	x	x	x	-3	x	x
O=C(N/N=C/c1ccc(O)cc1)c1ccc(COc2cc(Cl)ccc2Cl)o1	x	9	0	x	27*	30*	-1
O=c1cc(CN2CCOCC2)c2ccc(O)c(O)c2o1	2	27	0	4	-5	x	x
Cc1nn(-c2ccccc2)c(C)c1C=CC(=O)OC(C)C(N)=O (stereo not given)	-7	x	x	1	x	x	x
CCCCNC(=O)C1CC=CC2CCN(C3CC3)C(=O)C21 (stereo not given)	2	x	x	5	x	x	x
COc1cc2c(cc1NC(=S)NC(=O)C=Cc1ccc(OC)c(OC)c1)oc1ccccc12	2	x	x	9	x	x	x
O=C(O)CSc1nc(-c2ccccc2)nc2c1oc1ccccc12	5	4	13	20	2	x	x
COc1cccc2sc(Nc3nc(-c4ccncc4)cs3)nc12	22	29	0	2	28*	18	27*
CCCCCCCCCOC(=O)C1N2C(=O)[C@@H](NC(=O)COc3ccccc3)[C@H]2SC1(C)C (stereo not given in full)	x	x	4	x	1	x	x
O=C(O)c1ccccc1SCc1csc(-c2ccccc2)n1	1	12	-2	1	76*	60*	-4
N#CCc1ccc(NC(=O)Nc2cccc(Cl)c2)cc1	x	7	1	x	31*	33*	5
CC(Sc1cccc2cccc(C(=O)O)c12)C(=O)O (stereo not given)	2	5	0	2	-4	x	x
CN(C)S(=O)(=O)c1ccc(N2CCCC2)c(C(=O)Nc2ccccc2)c1	4	x	0	2	42*	41*	-10
C=CCC(CC(=O)NCCO)C(=O)NC(C)COC(=O)C(CC=C)Cc1ccc(F)cc1 (stereo not given)	6	x	x	6	x	x	x
NC(=O)c1cccc(-c2cc(Nc3ccc(OC(F)(F)F)cc3)ncn2)c1	-15	15	1	-11	51*	24	7
CC(=NCc1cccnc1)c1c(O)n(-c2ccc(C)cc2)c(=O)[nH]c1=O	3	36	0	0	85*	65*	-3
CCc1cc2ccccc2nc1SCC(=O)Nc1cc(C)on1	-2	18	0	1	30*	69*	-2
Cc1cc(NC(=O)CSc2nc(CCC3CCCC3)nc3ccccc23)no1	-12	10	0	4	43*	56*	-11
c1ccc2cc(CCOC3CCCCO3)ncc2c1 (stereo not given)	1	x	x	2	x	x	x
NC(=O)c1cc(NC(=O)c2cc(Br)c(Br)s2)cc(C(N)=O)c1	3	8	2	-2	46*	47*	0
Cc1cc(Cl)ccc1NC(=O)C=NO	5	x	x	3	x	x	x
CC1CCCCN1C(=O)C12CCC(C)(C(=NO)C1)C2(C)C (stereo not given)	-1	x	x	5	x	x	x
CC1CC(C)(O)CC(C(O)CC2CC(=O)NC(=O)C2)C1=O (stereo not given)	x	x	20	x	83*	97*	36*
